Assay outcomes from PubChem BioAssay.
Most compounds without a hit are left out; they make up all but 7.3% or so of the library.
HCMV inh: human cytomegalovirus inhibition; HFF cells, HCMV-luciferase reporter, 72 h; active compounds read low; activity change, negative = inhibition, % at 57.5 µM; 4.5% of 410,000 active; in the data active = activity change below about -60%; inconclusive = no clear call, values can overlap the other calls; inactive = above about -39%
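HFF cells seeded 16 h at 37C, treated with compounds, infected with luciferase-reporter HCMV at MOI 1 PFU/cell; luciferase read at 72 h post infection, normalized to buffer-only and Salinomycin controls.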
VACV mCherry inh: inhibitors of vaccinia virus infection (mCherry reporter signal). Vaccinia virus mCherry reporter infection, fluorescence. Potency, µM (titrated, usually from 36.5 µM), for inactives: at the highest dose activity change, negative = inhibition, most hits filed as inhibitors. 0.63% of 310,000 active; calls by dose curve; tested in A549 cells; also: potency is read from the fitted curve at half-maximal effect; nearly all actives have a fitted effect of over 35% in size
VACV Venus inh: inhibitors of vaccinia virus (Venus reporter); Vaccinia virus Venus reporter expression, fluorescence; Potency, µM (titrated, usually from 36.5 µM), without a hit: at the highest dose activity change, negative = inhibition, usual class: inhibitors; 0.46% of 330,000 active; AID 720580; calls by dose curve; tested in A549 cells; also: potency is read from the fitted curve at half-maximal effect; nearly all actives have a fitted effect of over 30% in size
HCV inh: HCV inhibition; Potency, µM (top dose mostly 41.8 µM), for the others: at the highest dose activity change, negative = inhibition, most hits filed as inhibitors; Huh7.5.1 HCVcc-Cre infection, luciferase reporter, 44 h; 3.4% of 340,000 active; active = well fitted inhibition curve with a large enough effect; inconclusive = small, poorly fitted or top-dose-only effect, or another doubt; inactive = no such curve, though single readings can be large or run the other way; also: potency is read from the fitted curve at half-maximal effect
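Luciferase read-out (15 sec integration) after a 15 min room-temperature substrate step quantifies HCVcc-Cre infection. Cells, 1,000 per well, had compound added 4 h post-plating, then virus at ~0.5 moi, and were cultured 44 h.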
FMDV antiviral: antivirals against foot and mouth disease virus; FMDV antiviral cell-based qHTS; 1.2% of 410,000 active; Potency, µM (titrated, usually from 57.9 µM), inactives show at the top dose activity change, negative = inhibition, actives largely listed as inhibitors; calls by dose curve; tested in HEK293T cells; also: read-out not given here; potency is read from the fitted curve at half-maximal effect; nearly all actives have a fitted effect of over 45% in size
Active calls of the source: *; i = inactive; u = inconclusive; x = no result shown; [ ] = another dose, or the depositor's remark. % is scaled to controls: 0 for no effect and ±100 for the full control effect.

SMILES	HCMV inh	VACV mCherry inh	VACV Venus inh	HCV inh	FMDV antiviral
O=c1[nH]c(CN2CCN(C/C=C/c3ccccc3)CC2)nc2cc(Cl)ccc12	1	-29%	-22%	14µM*	-23%
CCn1c(=O)c2cc(C(=O)NC3CCC(C)CC3)sc2c2ccccc21 (stereo unspecified)	-67*	-2%	-16%	x	-3%
C[C@@H]1ON(C)[C@H]2C[C@H]3c4[nH]c5cccc(-c6ccc7c(c6)OCO7)c5c4CCN3C(=O)[C@@H]12	-13	x	x	x	x
O=C(CCN1C(=O)/C(=C/c2ccccc2Cl)SC1=S)NCCc1ccc(O)cc1	-101*	x	x	u	-5%
C[C@H]1Cn2cnc(C(=O)N(C)Cc3ccccc3)c2C(=O)N1	-8	x	x	x	x
CN1CCN(C(=O)C23CC4CC(C2)CC(c2ccccc2)(C4)C3)CC1	20	-10%	-4%	10µM*	-29%
CCN(CC)CCn1c(=N)n(CC(O)COc2ccccc2C)c2ccccc21 (stereo unspecified)	-99*	u	u	x	0%
O=S1(=O)CCOC[C@H](c2ccccc2)N1Cc1ccc(Cl)cc1Cl	x	i	-20%	x	x
CC1CCN(S(=O)(=O)c2ccc(C(=O)Nc3nnc(-c4ccncc4)o3)cc2)CC1	-88*	u	-23%	u	-12%
Cc1ccc(S(=O)(=O)N(C)CCN(C)c2nc(-c3cccs3)nc3ccccc23)cc1	x	-1%	-14%	x	x
COc1ccc(CN2CCN(CC(O)Cn3c4ccccc4c4ccccc43)CC2)cc1 (stereo unspecified)	-11	x	x	11µM*	u
Cc1cccc(CN2C(=O)/C(=C\c3ccc(C(=O)NCCN4CCOCC4)cc3)Sc3ccccc32)c1	x	-4%	-26%	u	40µM*
CCOc1ccsc1C(=O)O	-2	0%	-22%	3.2µM*	2%
CCCCOCC1CN(CCCC)S(=O)(=O)c2c(cccc2Sc2ccc(OC)c(OC)c2)O1 (stereo unspecified)	16	x	x	x	x
C(=C\c1ccccc1)/C=N/N1CCN(c2ccccn2)CC1	78	x	u	7%	28%
Cc1cccc2cc(-c3nc4ccc(C(=O)O)cc4[nH]3)c(=O)oc12	x	i	-9%	1%	7.9µM*
CCCCCCCC(=O)N[C@H]1CC[C@@]23CCCN2C(=O)CCC[C@H]3[C@H]1Cc1ccccc1	1	x	x	x	x
c1ccc2c(N3CCCCCC3)nc(CN3CCCCC3c3nccs3)nc2c1 (stereo unspecified)	x	u	-12%	x	-13%
O=C1c2cccc3cccc(c23)C(=O)N1CCO	u	-14%	1%	x	-14%
Cn1c(SCC(=O)N2CCCC2)nc2ccccc21	-8	i	-2%	3%	21%
Cn1c(=O)[nH]c(=O)c2c1nc(SCC(=O)Nc1ccccc1)n2Cc1ccccc1	25	i	-9%	11µM*	-15%
CC(C)NC(=O)C1CCN(C2CCN(CC3CC=CCC3)CC2)CC1 (stereo unspecified)	11	-10%	-9%	u	8%
CCOc1ccccc1NC(=O)CSc1nc2ccccc2c2nc(CCn3cncc3C)nn12	-65*	-26%	u	x	-28%
COCc1c(C(=O)NC2CCOC(C)(C)C2)cnn1-c1nccc(-c2cccs2)n1 (stereo unspecified)	x	-5%	5%	x	31%
C/C(=N\NC(=S)NCc1ccccc1)c1cccs1	1	-9%	-16%	u	88%
SMILES	HCMV inh	VACV mCherry inh	VACV Venus inh	HCV inh	FMDV antiviral
O=C(C[n+]1ccc(/C=N/O)cc1)N(Cc1ccccc1)Cc1ccccc1	-68*	i	-6%	2%	-20%
Nc1c(C(=O)O)sc2nc(-c3ccccc3)c3c(c12)CCCC3	-31	-13%	-21%	5%	49%
COc1cccc(CNS(=O)(=O)c2ccc3c(c2)CCN3C(=O)C2CCC2)c1	-7	-10%	-7%	x	4%
Cc1ccccc1-n1c(SCC(=O)c2cc(C)n(C)c2C)nnc1-c1ccncc1	-12	x	x	u	35µM*
CCN(C(=O)Cn1c(SCc2ccccc2F)nc2cccnc21)c1ccccc1	-25	-9%	-9%	x	12%
O=[N+]([O-])c1cnn(-c2nc(-c3ccccc3)cc(C(F)(F)F)n2)c1	-76*	-5%	-8%	u	-17%
Cc1ccccc1NC(=O)N1CCCC(c2nc(-c3ccc(C(C)C)cc3)no2)C1 (stereo unspecified)	-20	x	x	13µM*	u
C=C1CCC[C@]2(C)C[C@H]3OC(=O)[C@H](CNCCc4ccccc4OC)C3CC12 (stereo partly specified)	x	x	x	x	-26%
Oc1ccc(C[C@H]2CNCCN2CCC23CC4CC(CC(C4)C2)C3)cc1	-32	-19%	u	u	-23%
COc1ccc(C)cc1NS(=O)(=O)c1ccc(-c2cnc(C3CC3)o2)cc1	-103*	u	u	u	u
Cc1cc(C)n(Cc2ccc(C(=O)O)cc2)n1	-65*	i	-15%	5%	x
Cc1cccc(OCCCn2c(=O)oc3ccc(C)cc32)c1	-80*	-14%	-2%	3%	-8%
COc1ccc(NC(=O)N2c3ccc(OC)cc3[C@@H](NC(C)=O)[C@H](C)[C@H]2c2ccccc2)cc1	18	x	x	x	x
O=C(Cn1ccc(NC(=O)OCc2ccccc2)nc1=O)NCCc1c[nH]c2ccccc12	32	i	-9%	2.8µM*	-26%
c1ccc(COc2ccc(-c3cc4nc(NCCN5CCOCC5)ccn4n3)cc2)cc1	-62*	2%	-15%	x	-13%
CC(C)(C)c1ccc(-c2noc(CCC(=O)Nc3cccc(Cl)c3)n2)cc1	-89*	0%	-6%	x	-65%
CCOC(=O)c1cnc2c(C)cc(C)cc2c1NCCN1CCOCC1	2	2%	1%	x	-13%
Cc1c(CCO)sc[n+]1CC(=O)c1ccccc1	x	-12%	-10%	x	x
CCN(CC)S(=O)(=O)c1cccc(C(=O)N/N=C/c2cccc(O)c2O)c1	-24	10µM*	u	u	-5%
O=C(CC12CC3CC(CC(C3)C1)C2)N/N=C/c1ccc([N+](=O)[O-])o1	-10	11µM*	28µM*	u	-29%
Cc1ccc2[nH]c(C)c(/C=N/Nc3nc4ccccc4s3)c2c1	56	x	x	u	-21%
Cc1c(O)cccc1C(=O)N[C@@H](CSc1ccccc1)[C@H](O)CN1C[C@H]2CCCC[C@H]2C[C@H]1C(=O)NC(C)(C)C	2	u	u	10µM*	u
Cc1ccn2c(-c3csc(NCc4ccccc4)n3)c(C)nc2c1	-81*	x	u	10µM*	16µM*
CCCCCCCOc1ccc(CC(=O)NO)cc1	x	-22%	-19%	x	x
O=C(CSc1nc(-c2ccccc2)[nH]c1-c1ccccc1)Nc1ccc2c(c1)OCO2	-109*	-25%	-19%	x	u
Cc1cc(C)c2nc(N3CCCC(C(=O)NCCCN4CCOCC4)C3)sc2c1 (stereo unspecified)	89	u	-28%	u	22%
